# Measurements from PubChem BioAssay (NCI).
# The panel holds about 79,000 compounds, 15% with a hit somewhere; the sample as a whole holds those more often. Values without a mark were called inactive. Activity calls are given as the source filed them. Rule as the data show it: active = growth inhibition above about 70%; inactive = the rest.
# How the values were obtained:
# [1] = NCI Yeast Anticancer Drug Screen. Data for the rad52 strain (AID 147);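 also: 0% = growth of vehicle-treated control cultures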; details: S. cerevisiae rad52 mutant growth inhibition, stronger effect = higher value
# Procedure, shortened: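 Inhibition of yeast growth, referenced to vehicle controls, was the measured output for a strain with defective DNA damage repair.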
# [2] = NCI Yeast Anticancer Drug Screen. Data for the wt1 strain (AID 149);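 also: 0% = growth of vehicle-treated wt1 cultures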; details: S. cerevisiae wt1 strain (SPY 50644) growth inhibition, stronger effect = higher value
# Procedure, shortened: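 Compounds are added to wt1 yeast cultures. Growth is then measured. Inhibition is expressed relative to vehicle-treated controls.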
# [3] = NCI Yeast Anticancer Drug Screen. Data for the rad50EPP+ strain (AID 151);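 also: 0% = growth of vehicle-treated control cultures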; details: S. cerevisiae rad50 mutant strain, stronger effect = higher value
# Procedure, shortened: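 Genetically defined yeast (rad50EPP+, DNA damage repair alteration) is grown with compound, and inhibition of growth is expressed relative to vehicle-treated controls.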
# [4] = NCI Yeast Anticancer Drug Screen. Data for the mgt1 strain (AID 153); details: S. cerevisiae mgt1 mutant growth inhibition, stronger effect = higher value
# Procedure, shortened: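 In the mgt1 strain, test compounds were added and growth inhibition was determined relative to vehicle-treated controls.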
# [5] = NCI Yeast Anticancer Drug Screen. Data for the rad50 strain (AID 155);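 also: 0% = growth of vehicle-only cultures of the same strain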; details: S. cerevisiae rad50 strain growth inhibition, stronger effect = higher value
# Procedure, shortened: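 Inhibition values express reduced yeast growth in compound-treated cultures relative to vehicle-treated controls.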
# [6] = NCI Yeast Anticancer Drug Screen. Data for the mec2-1 strain (AID 157); details: S. cerevisiae mec2-1 strain, stronger effect = higher value
# Procedure, shortened: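 Each compound was tested on mec2-1 yeast, a strain altered in DNA damage repair or cell cycle control. Growth inhibition is reported relative to vehicle.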
# [7] = NCI Yeast Anticancer Drug Screen. Data for the rad14 strain (AID 159);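 also: 0% = growth of vehicle-treated control cultures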; details: S. cerevisiae rad14 strain growth inhibition, stronger effect = higher value
# Procedure, shortened: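 A mutant yeast strain defective in DNA damage repair is treated with compound; inhibition of its growth is scored against untreated, vehicle-exposed cultures.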
# [8] = NCI Yeast Anticancer Drug Screen. Data for the sgs1 mgt1 strain (AID 161);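 also: 0% = growth of cultures given vehicle only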; details: S. cerevisiae sgs1 mgt1 strain, stronger effect = higher value
# Procedure, shortened: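 Inhibition of yeast growth, normalised to vehicle-treated controls, is reported for a strain bearing genetic alterations in DNA damage repair.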
# [9] = NCI Yeast Anticancer Drug Screen. Data for the CLN2oe strain (AID 163);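 also: 0% = growth of vehicle-only control cultures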; details: S. cerevisiae CLN2oe strain, stronger effect = higher value
# Procedure, shortened: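 First, the altered yeast strain was treated with each compound; second, its growth was measured; finally, inhibition was derived by comparison with vehicle controls.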
# [10] = NCI Yeast Anticancer Drug Screen. Data for the cln2 rad14 strain (AID 165);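 also: 0% = growth equal to vehicle treated cultures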; details: S. cerevisiae cln2 rad14 strain, stronger effect = higher value
# Procedure, shortened: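 Test compounds were added to cln2 rad14 yeast cultures; inhibition of growth was then determined by comparison with vehicle treatment.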
# [11] = NCI Yeast Anticancer Drug Screen. Data for the bub3 strain (AID 167); details: S. cerevisiae bub3 mutant strain, stronger effect = higher value
# Procedure, shortened: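 Steps: expose the mutant yeast strain to compound; grow alongside vehicle-treated cultures; measure growth; express inhibition against the vehicle cultures.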
# [12] = NCI Yeast Anticancer Drug Screen. Data for the wt2 strain (AID 169);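 also: 0% = growth of vehicle-treated yeast cultures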; details: S. cerevisiae wt2 strain growth inhibition, stronger effect = higher value
# Procedure, shortened: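 The panel's yeast strains carry defined changes in DNA repair or cell cycle genes. Each strain is grown with compound, and growth loss is scored relative to vehicle.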
# [13] = NCI Yeast Anticancer Drug Screen. Data for the mlh1 rad18 strain (AID 175); details: S. cerevisiae mlh1 rad18 strain growth inhibition, stronger effect = higher value
# Procedure, shortened: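 Inhibition values reflect reduced growth of mutant yeast versus vehicle-treated controls following compound exposure; the mutations affect DNA damage repair.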
# [14] = NCI Yeast Anticancer Drug Screen. Data for the rad18 strain (AID 177); details: S. cerevisiae rad18 mutant growth inhibition, stronger effect = higher value
# Procedure, shortened: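 Steps: expose repair-mutant yeast to compound; measure growth; express as inhibition relative to vehicle control.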
# [15] = at 5.0 µM (retest, dose inferred, filed as 0.5)
# [16] = at 50.0 µM (retest, dose inferred, filed as 5.0)
smiles,measurement,setting,value
Cc1cc2c3ccccc3c3ccccc3c2nn1,growth inhibition,[1]; at 1.2 µM,2%
same,growth inhibition,[1]; at 3.7 µM,21%
same,growth inhibition,[1]; at 11.0 µM,60%
same,growth inhibition,[1]; at 33.0 µM,74% (active)
same,growth inhibition,[1]; at 100.0 µM,80% (active)
same,growth inhibition,[2]; at 1.2 µM,-7%
same,growth inhibition,[2]; at 3.7 µM,-6%
same,growth inhibition,[2]; at 11.0 µM,-8%
same,growth inhibition,[2]; at 33.0 µM,-8%
same,growth inhibition,[2]; at 100.0 µM,-5%
same,growth inhibition,[3]; at 1.2 µM,13%
same,growth inhibition,[3]; at 3.7 µM,38%
same,growth inhibition,[3]; at 11.0 µM,56%
same,growth inhibition,[3]; at 33.0 µM,60%
same,growth inhibition,[3]; at 100.0 µM,52%
same,growth inhibition,[4]; at 1.2 µM,-4%
same,growth inhibition,[4]; at 3.7 µM,-6%
same,growth inhibition,[4]; at 11.0 µM,-5%
same,growth inhibition,[4]; at 33.0 µM,-4%
same,growth inhibition,[4]; at 100.0 µM,-6%
same,growth inhibition,[5]; at 1.2 µM,5%
same,growth inhibition,[5]; at 3.7 µM,25%
same,growth inhibition,[5]; [15],2%
same,growth inhibition,[5]; at 11.0 µM,72% (active)
same,growth inhibition,[5]; at 33.0 µM,83% (active)
same,growth inhibition,[5]; [16],77% (active)
same,growth inhibition,[5]; at 50.0 µM,94.7% (active)
same,growth inhibition,[5]; at 100.0 µM,79% (active)
same,growth inhibition,[6]; at 1.2 µM,2%
same,growth inhibition,[6]; at 3.7 µM,0%
same,growth inhibition,[6]; [15],-46%
same,growth inhibition,[6]; at 11.0 µM,10%
same,growth inhibition,[6]; at 33.0 µM,7%
same,growth inhibition,[6]; [16],-15%
same,growth inhibition,[6]; at 50.0 µM,21.8%
same,growth inhibition,[6]; at 100.0 µM,12%
same,growth inhibition,[7]; at 1.2 µM,3%
same,growth inhibition,[7]; at 3.7 µM,8%
same,growth inhibition,[7]; at 11.0 µM,15%
same,growth inhibition,[7]; at 33.0 µM,15%
same,growth inhibition,[7]; at 100.0 µM,15%
same,growth inhibition,[8]; [15],-61%
same,growth inhibition,[8]; [16],-15%
same,growth inhibition,[8]; at 50.0 µM,36.5%
same,growth inhibition,[9]; at 1.2 µM,-3%
same,growth inhibition,[9]; at 3.7 µM,-3%
same,growth inhibition,[9]; at 11.0 µM,1%
same,growth inhibition,[9]; at 33.0 µM,1%
same,growth inhibition,[9]; at 100.0 µM,0%
same,growth inhibition,[10]; [15],-59%
same,growth inhibition,[10]; [16],-24%
same,growth inhibition,[10]; at 50.0 µM,27.5%
same,growth inhibition,[11]; at 1.2 µM,-9%
same,growth inhibition,[11]; at 3.7 µM,-1%
same,growth inhibition,[11]; [15],-64%
same,growth inhibition,[11]; at 11.0 µM,7%
same,growth inhibition,[11]; at 33.0 µM,9%
same,growth inhibition,[11]; [16],-31%
same,growth inhibition,[11]; at 50.0 µM,29.1%
same,growth inhibition,[11]; at 100.0 µM,11%
same,growth inhibition,[12]; at 1.2 µM,-4%
same,growth inhibition,[12]; at 3.7 µM,-3%
same,growth inhibition,[12]; at 11.0 µM,-3%
same,growth inhibition,[12]; at 33.0 µM,-3%
same,growth inhibition,[12]; at 100.0 µM,-6%
same,growth inhibition,[13]; [15],-88%
same,growth inhibition,[13]; [16],-13%
same,growth inhibition,[13]; at 50.0 µM,60.4%
same,growth inhibition,[14]; at 1.2 µM,-2%
same,growth inhibition,[14]; at 3.7 µM,2%
same,growth inhibition,[14]; at 11.0 µM,10%
same,growth inhibition,[14]; at 33.0 µM,12%
same,growth inhibition,[14]; at 100.0 µM,10%
COc1ccc(C2C3=C(COC3=O)OC(C)(C)Oc3cc4c(cc32)OCO4)cc1OC (stereo not drawn),growth inhibition,[1]; at 1.2 µM,17%
same,growth inhibition,[1]; at 3.7 µM,19%
same,growth inhibition,[1]; at 11.0 µM,11%
same,growth inhibition,[1]; at 33.0 µM,47%
same,growth inhibition,[1]; at 100.0 µM,93% (active)
same,growth inhibition,[2]; at 1.2 µM,9%
same,growth inhibition,[2]; at 3.7 µM,10%
same,growth inhibition,[2]; at 11.0 µM,13%
same,growth inhibition,[2]; at 33.0 µM,23%
same,growth inhibition,[2]; at 100.0 µM,94% (active)
same,growth inhibition,[3]; at 1.2 µM,5%
same,growth inhibition,[3]; at 3.7 µM,4%
same,growth inhibition,[3]; at 11.0 µM,4%
same,growth inhibition,[3]; at 33.0 µM,4%
same,growth inhibition,[3]; at 100.0 µM,12%
same,growth inhibition,[4]; at 1.2 µM,27%
same,growth inhibition,[4]; at 3.7 µM,26%
same,growth inhibition,[4]; at 11.0 µM,31%
same,growth inhibition,[4]; at 33.0 µM,54%
same,growth inhibition,[4]; at 100.0 µM,94% (active)
same,growth inhibition,[5]; at 1.2 µM,15%
same,growth inhibition,[5]; at 3.7 µM,26%
same,growth inhibition,[5]; [15],0%
same,growth inhibition,[5]; at 11.0 µM,33%
same,growth inhibition,[5]; at 33.0 µM,57%
same,growth inhibition,[5]; [16],91% (active)
same,growth inhibition,[5]; at 50.0 µM,97% (active)
same,growth inhibition,[5]; at 100.0 µM,90% (active)
same,growth inhibition,[6]; at 1.2 µM,25%
same,growth inhibition,[6]; at 3.7 µM,29%
